Screening data as filed in PubChem BioAssay.
An excerpt weighted towards active compounds, which were near 4.6% of everything screened.
TRHR agonist: agonists of human TRH receptor. P34981. TRHR cells, calcium flux fluo-8, FDSS agonist mode. activation, % at 2 µM. 360,000 compounds, 0.18% hits; further: 0% is about no effect
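Read-out: compound-evoked intracellular calcium rise in TRHR cells, fluo-8 dye, kinetic FDSS fluorescence at 1 s/cycle following a 10-cycle baseline. Cells cultured overnight before dye loading (30 min–1.5 h, RT).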
TRHR PAM: allosterically enhances the human TRH receptor. enhancement, % at 2 µM. AID 493056. 360,000 compounds, 0.66% hits. P34981. TRHR cells, fluo-8 calcium fluorescence, EC20 TRH enhancement; in the data active means enhancement above about 30%; further: 0% is about no effect
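TRHR-expressing cells loaded with fluo-8 calcium dye were read kinetically (ex 480/em 530) during compound addition, then stimulated with an EC20 of TRH (10 nM final). Enhancement of the Gq-mediated intracellular calcium response was scored.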
D1 potentiator: human D1 dopamine receptor positive modulation | P21728 | HEK293 TREx D1 cells, calcium flux, dopamine EC20 potentiation | potentiation, % at 10 µM | 360,000 compounds, 0.036% hits | AID 504651; in the data active means potentiation above about 30%; further: 0% is about no effect
Target sequence (P21728 whole entry, looked up): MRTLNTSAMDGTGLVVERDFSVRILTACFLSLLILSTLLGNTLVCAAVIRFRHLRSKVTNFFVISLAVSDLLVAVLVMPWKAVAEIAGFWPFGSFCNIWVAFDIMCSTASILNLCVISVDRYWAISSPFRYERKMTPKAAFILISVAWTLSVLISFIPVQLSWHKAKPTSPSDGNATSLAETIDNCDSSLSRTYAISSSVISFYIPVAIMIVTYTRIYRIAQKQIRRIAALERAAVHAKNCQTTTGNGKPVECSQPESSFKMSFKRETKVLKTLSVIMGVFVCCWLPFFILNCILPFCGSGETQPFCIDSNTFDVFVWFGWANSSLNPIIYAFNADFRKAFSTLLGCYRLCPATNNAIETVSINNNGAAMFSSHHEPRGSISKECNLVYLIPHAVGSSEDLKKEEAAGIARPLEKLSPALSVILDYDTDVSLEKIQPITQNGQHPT
D1 antag: antagonists of human D1 dopamine receptor. activity change, negative = inhibition, % at 10 µM. 360,000 compounds, 3.2% hits. HEK293 TREx D1 cells, calcium flux, dopamine EC80; active compounds read low. AID 504652; in the data active means activity change below about -30%; further: on the % scale 0 is the no-effect control and ±100 the full control effect
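Antagonism measured as reduced calcium response to an EC80 dopamine addition following 180 s compound pre-read; cells were inducible HEK293 Trex D1 plated overnight at 30 C, read kinetically at 1 cycle/sec.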
D1 ag: agonists of human D1 dopamine receptor | P21728 | HEK293 T-REx D1 cells, calcium flux, agonist mode | activation, % at 2 µM | 360,000 compounds, 1% hits; further: 0% is about no effect
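Agonism was scored from calcium flux recorded over 180 s (1 read/s) after pintool compound addition, following a 10-cycle baseline. Cells were inducible force-coupled HEK293 TREx D1, plated overnight at 30 C and loaded with no-wash calcium dye.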
* marks the source's active call; other numbers are inactive results; . = no result shown; ! = a repeat was not active. Unless noted, no stated cut-off is given here; in the data, active means activation above about 30%; inactive means the rest.

SMILES	TRHR agonist	TRHR PAM	D1 potentiator	D1 antag	D1 ag
O=c1c(O)c(-c2cccs2)oc2ccc(Cl)cc12	168.2*	76.6*	-13.8	52.7	384.7*
O=C1C2CC=CCC2C(=O)N1c1ncn[nH]1 (stereo unspecified)	-0.9	2.2	-0.6	-0.4	2.9
C/C(=N\Nc1ccc([N+](=O)[O-])cc1)c1cc2ccccc2o1	17.3	8.8	-11.8	-30.2*	59.5*
O=C(O)CCN1c2ccccc2Sc2ccccc21	-1.1	-8.1	0.7	13.0	2.6
O=C(NCc1ccc(F)cc1)C1CCN(C(=O)c2ccc(-n3ccc4ccccc43)s2)CC1	0.4	-1.5	-5.0	-31.4*	2.5
COc1ccc(C(=O)N2CCN(c3nc4c(OC)cccc4s3)CC2)cc1OC	-0.2	-4.6	-2.6	.	2.9
COc1cccc(N2CCN(C(=O)c3cc4c(=O)n(Cc5ccccc5)ccc4nc3C)CC2)c1	0.2	12.6	1.4	-11.9	3.0
COc1ccccc1C1CC(c2ccc(NS(C)(=O)=O)cc2)=NN1S(=O)(=O)c1ccccc1 (stereo unspecified)	0.3	2.6	-0.1	4.3	4.8
CCc1ccc(S(=O)(=O)Nc2ccc(Br)cn2)cc1	-1.3	0.0	-5.0	-30.1*	-4.0
Cc1[nH]c2ccc(-c3n[nH]c(=S)n3Cc3ccccc3)cc2c1C	2.3	3.7	-5.8	-31.6*	6.9
O=C(Nc1cccc(O)c1)c1cc(-c2ccccc2Cl)on1	0.3	-10.7	4.4	-36.4*	7.6
COc1cc(/C=C(\C#N)C(=O)c2ccc(O)c(O)c2)cc(I)c1O	-1.6	2.1	-5.5	0.7	37.8*
COc1ccc(NC(=O)[C@@]2(CC(=O)O)CC(/C=C/c3ccccc3)=NO2)cc1	1.2	-1.3	-6.5	4.4	0.9
CC(=O)Nc1nonc1-c1nnc(SCC(=O)Nc2ccccc2Cl)n1C	-1.5	28.9	0.6	6.6	-2.2
O=C1C(Cl)=C(N2CCOCC2)C(=O)N1c1cccc(C(F)(F)F)c1	-0.2	1.0	-6.1	-33.6*	3.5
O=C(CNC(=O)c1ccncc1)N/N=C/c1ccccn1	0.4	-3.2	-11.2	17.2	1.7
Cc1cc(C)nc(/N=C(\N)Nc2ccc(SC(F)F)cc2)n1	8.9	0.0	-6.9	-49.1*	43.4*
O=C(Nc1cccc(S(=O)(=O)NC2=NCCCCC2)c1)c1cc(-c2ccccc2Cl)nc2ccccc12	0.1	4.2	-9.9	-36.0*	4.7
COc1ccc(NC(=O)c2ccc(Cl)nc2)cc1S(=O)(=O)N1CCOCC1	1.9	-1.4	-0.2	-15.1	4.3
Cc1cccc(-n2ncc3c(NCc4ccccc4)ncnc32)c1	-0.3	8.0	-8.2	-89.3*	2.8
Cc1ccc(C(=O)N2CCN(c3ccc(N4CCOCC4)nn3)CC2)cc1	-0.4	4.3	-10.6	-32.1*	0.7
Cc1cccc(N2CCN(C(=O)NC3CCCCC3)CC2)c1C	4.7	5.7	-0.3	-41.3*	32.5*
CNC(=O)C1CN(C(=O)c2cccc(S(=O)(=O)N3c4ccccc4CC3C)c2)c2ccccc2O1 (stereo unspecified)	-0.1	2.0	1.7	0.3	1.8
Cc1ccccc1NS(=O)(=O)c1ccc2[nH]cc(C(=O)NC3CCCCC3)c(=O)c2c1	0.4	-3.8	-8.1	-42.6*	3.1
Cc1cccc(CSc2cn(CC(=O)N3CCCCCC3)c3ccccc23)c1	-2.3	4.8	-6.2	-22.3	10.2
SMILES	TRHR agonist	TRHR PAM	D1 potentiator	D1 antag	D1 ag
CCOC(=O)c1ccc(NC(=O)CCCn2nc(C)c3sc4ccccc4c3c2=O)cc1	0.5	1.1	-0.2	-10.5	0.4
COc1ccccc1-c1nnc(C2CCN(S(=O)(=O)c3ccc(CC(C)C)cc3)CC2)o1	-0.8	-3.2	-1.4	-11.7	4.9
CCCOc1ccc(C2C(=O)N(C3CCC(C)CC3)CC(=O)N2Cc2cccc(OC)c2)cc1OC (stereo unspecified)	-0.1	-7.3	-1.1	-3.1	-0.2
CC(C)Oc1ccc(CCC(=O)NNC(=S)Nc2ccccc2)cc1	-0.7	-2.0	-1.9	-31.5*	8.6
CN(C(=O)CSc1nc2ccc(NC(=O)c3ccco3)cc2s1)c1ccccc1	-0.5	0.4	-2.1	-0.6	0.4
c1ccc(Nc2c3c(nc4ccccc24)CCC3)cc1	-1.1	-0.5	-10.7	.	4.3
CCOc1ccc(Nc2sc(C(=O)c3ccc4c(c3)OCO4)c(N)c2S(=O)(=O)c2ccc(C)cc2)cc1	2.2	3.1	-1.4	-16.7	37.4*
CN(C)S(=O)(=O)c1cc(NC(=O)COC(=O)CCSc2ccc(Cl)cc2)ccc1Cl	2.5	12.8	-1.4	-43.3*	28.5
CCOc1ccc(C2N(c3ccc(Cl)cc3)C(=O)C3CCCN32)cc1OC (stereo unspecified)	0.9	-0.6	-3.6	-42.4*	1.7
CC(=O)c1c(C)oc2c1cc(NS(=O)(=O)c1ccc(Br)cc1)c1ccccc12	0.5	-6.8	2.0	-32.5*	5.2
CC(=O)Oc1cccc(N2C(=O)c3cccc4c([N+](=O)[O-])ccc(c34)C2=O)c1	5.1	-4.7	-8.6	-54.1*	3.2
CCOc1ccc(C2CC(c3ccccc3C)n3ncnc3N2)cc1 (stereo unspecified)	-1.0	-3.6	.	-40.2*	14.2
CC(=O)Nc1ccc(S(=O)(=O)Oc2ccc(C(=S)N3CCC(O)CC3)cc2)cc1	-0.1	3.3	-5.0	-8.9	6.2
O=C(/C=C/c1cccc(OCc2ccccc2)c1)c1cccnc1	-0.3	-9.5	-7.0	-37.1*	9.3
COc1ccc(C2CC(c3ccc4ccccc4c3)=NN2C(=O)CN2C(=O)CCC2=O)cc1 (stereo unspecified)	0.3	2.8	0.2	-30.2*	8.9
CCCC1=NN2C(=N)/C(=C\c3ccc(SCc4ccco4)o3)C(=O)N=C2S1	16.9	-8.3	-2.5	3.0	63.0*
CCCCOc1ccc(S(=O)(=O)Nc2cccnc2)cc1	0.5	-3.1	-0.8	-36.6*	23.0
CCOc1ccc2nc(NC(=O)c3nc(SCc4ccccc4F)ncc3Cl)sc2c1	0.9	10.1	0.8	-11.2	3.7
CN(CC(=O)Nc1ccc(OC(F)(F)F)cc1)C1CCCCC1	3.2	-4.8	-3.5	-27.2	7.9
COc1ccc(NC(=O)Nc2ccc(C(C)C)cc2)cc1	-0.4	-14.9	-8.8	-36.5*	-0.4
CCC1(c2ccccc2)NC(=O)N(CC(=O)N(CC(=O)Nc2ccccc2C(F)(F)F)Cc2ccco2)C1=O (stereo unspecified)	-1.1	4.2	1.4	-13.1	43.7*
C/C(=N/Nc1ccnc2cc(Cl)ccc12)c1ccc(O)cc1	-0.1	-0.4	-8.1	-24.7	6.0
Cc1ccc(-c2nnn3c2nc(NCC(C)c2ccccc2)c2ccccc23)cc1 (stereo unspecified)	0.2	-3.1	-0.8	3.8	0.4
